# Assay results taken from publication PMC11024108.
# How the values were obtained:
# Assay in all cases: cross-link between two proteins; cross-linking mass spectrometry
# [1] = molecular target: Limbic system-associated membrane protein (UniProt Q8BLK3)
# [2] = molecular target: Melanoma inhibitory activity protein 2 (UniProt Q91ZV0)
# [3] = molecular target: Microtubule-associated protein 1A (UniProt Q9QYR6)
# [4] = molecular target: Mitochondrial import inner membrane translocase subunit TIM16 (UniProt Q9Y3D7)
# Chain of Mitochondrial import inner membrane translocase subunit TIM16 (Q9Y3D7 whole entry): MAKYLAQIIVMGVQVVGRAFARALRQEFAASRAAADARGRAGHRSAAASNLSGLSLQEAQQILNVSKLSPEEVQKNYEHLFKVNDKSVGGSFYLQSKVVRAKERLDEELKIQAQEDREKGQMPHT
# [5] = molecular target: Mitochondrial import inner membrane translocase subunit Tim9 (UniProt Q9Y5J7)
# Chain of Mitochondrial import inner membrane translocase subunit Tim9 (Q9Y5J7 whole entry): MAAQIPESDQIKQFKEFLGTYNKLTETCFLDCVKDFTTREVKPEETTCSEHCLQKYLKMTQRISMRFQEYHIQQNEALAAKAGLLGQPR
# [6] = molecular target: Monocarboxylate transporter 1 (UniProt P53985)
# Chain of Monocarboxylate transporter 1 (P53985 whole entry): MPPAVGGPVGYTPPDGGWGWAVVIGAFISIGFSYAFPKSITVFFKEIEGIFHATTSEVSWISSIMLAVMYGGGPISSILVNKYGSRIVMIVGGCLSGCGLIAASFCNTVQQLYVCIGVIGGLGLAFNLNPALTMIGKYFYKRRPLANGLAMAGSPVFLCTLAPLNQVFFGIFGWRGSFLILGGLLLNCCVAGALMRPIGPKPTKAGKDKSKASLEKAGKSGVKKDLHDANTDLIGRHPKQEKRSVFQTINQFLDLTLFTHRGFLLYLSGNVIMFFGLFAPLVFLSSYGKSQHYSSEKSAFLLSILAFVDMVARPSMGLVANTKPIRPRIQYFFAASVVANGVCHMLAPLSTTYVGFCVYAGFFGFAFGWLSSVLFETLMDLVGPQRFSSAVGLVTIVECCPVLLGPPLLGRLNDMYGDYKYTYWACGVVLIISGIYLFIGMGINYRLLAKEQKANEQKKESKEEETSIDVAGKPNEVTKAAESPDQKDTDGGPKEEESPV
# Myosin light chain 6B = Myosin light chain 6B (UniProt Q8CI43)
# Myosin-14 = Myosin-14 (UniProt Q6URW6)
# Myosin-9 = Myosin-9 (UniProt Q8VDD5)
# [7] = molecular target: NADPH:adrenodoxin oxidoreductase, mitochondrial (UniProt P22570)
# Chain of NADPH:adrenodoxin oxidoreductase, mitochondrial (P22570 whole entry): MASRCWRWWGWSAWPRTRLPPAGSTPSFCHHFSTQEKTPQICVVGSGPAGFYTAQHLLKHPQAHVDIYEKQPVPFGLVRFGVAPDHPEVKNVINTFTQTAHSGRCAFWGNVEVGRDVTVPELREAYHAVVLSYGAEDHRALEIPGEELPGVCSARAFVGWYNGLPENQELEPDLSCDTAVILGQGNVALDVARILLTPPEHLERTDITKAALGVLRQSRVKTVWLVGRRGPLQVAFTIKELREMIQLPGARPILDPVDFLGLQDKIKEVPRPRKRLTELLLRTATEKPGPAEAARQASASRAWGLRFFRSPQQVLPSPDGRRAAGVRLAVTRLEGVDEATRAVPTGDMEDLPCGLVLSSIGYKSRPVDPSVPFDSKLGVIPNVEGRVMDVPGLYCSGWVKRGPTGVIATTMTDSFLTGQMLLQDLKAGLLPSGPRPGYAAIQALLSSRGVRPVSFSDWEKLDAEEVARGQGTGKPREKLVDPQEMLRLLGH
# Neurofascin = Neurofascin (UniProt Q810U3)
# [8] = molecular target: Neuronal pentraxin receptor (UniProt Q99J85)
# [9] = molecular target: Neuronal-specific septin-3 (UniProt Q9Z1S5)
# Chain of Neuronal-specific septin-3 (Q9Z1S5 whole entry): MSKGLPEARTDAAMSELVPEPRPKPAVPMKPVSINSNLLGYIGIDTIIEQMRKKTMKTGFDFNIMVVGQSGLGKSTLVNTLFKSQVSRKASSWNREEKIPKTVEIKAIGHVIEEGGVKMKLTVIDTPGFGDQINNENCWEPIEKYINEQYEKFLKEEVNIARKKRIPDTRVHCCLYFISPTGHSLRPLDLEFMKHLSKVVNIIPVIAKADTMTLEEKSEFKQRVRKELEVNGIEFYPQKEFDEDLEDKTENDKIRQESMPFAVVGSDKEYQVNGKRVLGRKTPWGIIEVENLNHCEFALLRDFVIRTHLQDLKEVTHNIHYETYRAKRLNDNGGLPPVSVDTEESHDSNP
# Septin-11 = Septin-11 (UniProt Q8C1B7)
# Septin-6 = Septin-6 (UniProt Q9R1T4)
# Chain of Septin-6 (Q9R1T4 whole entry): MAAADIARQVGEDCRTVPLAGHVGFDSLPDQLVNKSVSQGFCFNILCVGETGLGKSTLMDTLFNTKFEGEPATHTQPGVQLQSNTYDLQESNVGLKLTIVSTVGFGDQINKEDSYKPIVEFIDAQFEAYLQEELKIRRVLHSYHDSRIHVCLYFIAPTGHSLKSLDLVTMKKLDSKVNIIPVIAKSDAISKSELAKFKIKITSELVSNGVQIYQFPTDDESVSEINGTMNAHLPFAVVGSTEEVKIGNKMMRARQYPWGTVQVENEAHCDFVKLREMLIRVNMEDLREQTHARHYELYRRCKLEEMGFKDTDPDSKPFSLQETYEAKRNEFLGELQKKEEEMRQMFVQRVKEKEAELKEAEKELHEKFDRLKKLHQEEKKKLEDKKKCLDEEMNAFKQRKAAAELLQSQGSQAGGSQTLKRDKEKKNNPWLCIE
# Septin-8 = Septin-8 (UniProt Q8CHH9)
# Chain of Septin-8 (Q8CHH9 whole entry): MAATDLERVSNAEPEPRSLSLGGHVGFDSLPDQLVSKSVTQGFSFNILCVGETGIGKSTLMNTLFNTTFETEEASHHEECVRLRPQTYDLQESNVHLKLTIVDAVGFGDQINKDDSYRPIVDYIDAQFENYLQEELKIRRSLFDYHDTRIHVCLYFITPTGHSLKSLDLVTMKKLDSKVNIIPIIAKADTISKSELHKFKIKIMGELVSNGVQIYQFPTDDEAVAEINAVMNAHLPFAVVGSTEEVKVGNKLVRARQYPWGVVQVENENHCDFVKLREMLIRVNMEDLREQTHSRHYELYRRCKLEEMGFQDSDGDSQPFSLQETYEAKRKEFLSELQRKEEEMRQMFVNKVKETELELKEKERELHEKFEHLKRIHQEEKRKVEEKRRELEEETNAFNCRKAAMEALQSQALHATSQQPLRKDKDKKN
# Septin-9 = Septin-9 (UniProt Q80UG5)
# Chain of Septin-9 (Q80UG5 whole entry): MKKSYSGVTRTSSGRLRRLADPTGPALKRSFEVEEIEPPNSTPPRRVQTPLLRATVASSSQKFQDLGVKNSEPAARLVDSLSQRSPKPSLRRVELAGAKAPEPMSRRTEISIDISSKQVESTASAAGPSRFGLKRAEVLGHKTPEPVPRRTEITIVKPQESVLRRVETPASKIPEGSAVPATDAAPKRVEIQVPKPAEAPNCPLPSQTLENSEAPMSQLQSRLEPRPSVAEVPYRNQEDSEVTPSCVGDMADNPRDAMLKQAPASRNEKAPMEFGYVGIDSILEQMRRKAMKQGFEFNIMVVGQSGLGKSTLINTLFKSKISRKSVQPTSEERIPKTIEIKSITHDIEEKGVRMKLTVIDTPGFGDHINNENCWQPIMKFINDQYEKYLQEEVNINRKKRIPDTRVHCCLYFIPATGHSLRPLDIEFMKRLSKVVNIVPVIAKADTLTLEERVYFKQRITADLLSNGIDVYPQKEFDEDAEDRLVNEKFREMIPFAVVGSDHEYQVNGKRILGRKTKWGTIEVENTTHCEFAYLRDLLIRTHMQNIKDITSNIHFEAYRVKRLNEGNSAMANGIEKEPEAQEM
# [10] = molecular target: Neutral alpha-glucosidase AB (UniProt Q14697)
# [11] = molecular target: Non-POU domain-containing octamer-binding protein (UniProt Q99K48)
# [12] = molecular target: Non-selective voltage-gated ion channel VDAC2 (UniProt P45880)
# [13] = molecular target: Prostaglandin E synthase 2 (UniProt Q9H7Z7)
# [14] = molecular target: Proteasome subunit alpha type-7 (UniProt Q9Z2U0)
# Peroxiredoxin-2 = Peroxiredoxin-2 (UniProt Q61171)
# Chain of Limbic system-associated membrane protein (Q8BLK3 whole entry): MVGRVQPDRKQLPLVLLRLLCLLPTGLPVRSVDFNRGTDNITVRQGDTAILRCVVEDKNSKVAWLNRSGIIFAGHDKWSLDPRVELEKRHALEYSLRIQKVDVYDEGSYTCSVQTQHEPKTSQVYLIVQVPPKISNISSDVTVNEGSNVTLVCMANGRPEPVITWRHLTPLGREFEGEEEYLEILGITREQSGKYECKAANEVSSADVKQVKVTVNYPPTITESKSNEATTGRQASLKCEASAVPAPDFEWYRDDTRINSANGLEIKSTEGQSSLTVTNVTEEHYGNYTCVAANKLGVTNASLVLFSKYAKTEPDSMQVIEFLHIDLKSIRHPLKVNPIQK
# Chain of Melanoma inhibitory activity protein 2 (Q91ZV0 whole entry): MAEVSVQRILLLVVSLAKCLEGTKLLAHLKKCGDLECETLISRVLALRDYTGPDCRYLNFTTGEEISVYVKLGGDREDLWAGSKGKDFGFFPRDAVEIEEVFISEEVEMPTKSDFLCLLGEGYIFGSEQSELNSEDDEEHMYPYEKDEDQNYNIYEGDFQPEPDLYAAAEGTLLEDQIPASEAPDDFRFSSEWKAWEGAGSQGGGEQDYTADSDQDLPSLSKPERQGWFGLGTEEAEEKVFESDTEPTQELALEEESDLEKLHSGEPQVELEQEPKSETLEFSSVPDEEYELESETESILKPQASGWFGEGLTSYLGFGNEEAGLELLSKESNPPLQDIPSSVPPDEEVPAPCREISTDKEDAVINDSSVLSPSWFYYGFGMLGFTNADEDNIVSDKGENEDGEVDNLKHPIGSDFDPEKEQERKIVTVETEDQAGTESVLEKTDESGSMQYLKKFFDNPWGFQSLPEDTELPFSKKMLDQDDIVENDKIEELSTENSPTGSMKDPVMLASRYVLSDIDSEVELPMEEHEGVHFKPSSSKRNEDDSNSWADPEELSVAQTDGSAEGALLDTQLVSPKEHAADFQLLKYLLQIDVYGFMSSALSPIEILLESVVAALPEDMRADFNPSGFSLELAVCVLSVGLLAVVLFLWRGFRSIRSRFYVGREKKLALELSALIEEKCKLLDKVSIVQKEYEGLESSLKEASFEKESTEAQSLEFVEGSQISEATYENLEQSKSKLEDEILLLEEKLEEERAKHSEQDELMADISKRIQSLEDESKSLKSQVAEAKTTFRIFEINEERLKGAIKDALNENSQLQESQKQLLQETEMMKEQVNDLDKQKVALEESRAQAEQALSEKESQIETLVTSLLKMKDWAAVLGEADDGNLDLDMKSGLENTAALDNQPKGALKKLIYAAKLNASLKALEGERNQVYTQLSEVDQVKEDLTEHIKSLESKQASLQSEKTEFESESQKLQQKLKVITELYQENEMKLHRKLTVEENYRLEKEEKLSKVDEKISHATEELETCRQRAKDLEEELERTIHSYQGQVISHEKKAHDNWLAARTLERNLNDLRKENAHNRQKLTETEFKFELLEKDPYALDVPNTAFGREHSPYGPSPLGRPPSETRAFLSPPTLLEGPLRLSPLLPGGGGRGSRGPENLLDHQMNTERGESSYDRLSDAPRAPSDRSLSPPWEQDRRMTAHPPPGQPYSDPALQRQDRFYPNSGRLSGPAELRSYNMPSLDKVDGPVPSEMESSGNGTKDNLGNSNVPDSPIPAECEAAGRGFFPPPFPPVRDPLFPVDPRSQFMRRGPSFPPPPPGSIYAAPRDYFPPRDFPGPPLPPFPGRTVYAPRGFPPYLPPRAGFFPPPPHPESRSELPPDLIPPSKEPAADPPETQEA
# Chain of Mitochondrial import inner membrane translocase subunit TIM14, Q96DA6 (Q96DA6 whole entry): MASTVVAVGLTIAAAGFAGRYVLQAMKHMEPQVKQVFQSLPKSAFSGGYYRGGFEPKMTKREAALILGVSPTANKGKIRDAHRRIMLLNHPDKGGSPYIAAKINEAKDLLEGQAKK
substance,measurement,setting,value
"Rho-associated protein kinase 2, P70336",listed as a hit,[1],yes
"Transport and Golgi organization protein 1 homolog, Q8BI84",listed as a hit,[2],yes
"Microtubule-associated protein 1B, P14873",listed as a hit,[3],yes
"Mitochondrial import inner membrane translocase subunit TIM14, Q96DA6",listed as a hit,[4],yes
"Mitochondrial import inner membrane translocase subunit Tim22, Q9Y584",listed as a hit,[5],yes
"Basigin, P35613",listed as a hit,[6],yes
"Myosin-10, Q61879",listed as a hit,Myosin light chain 6B,yes
same,listed as a hit,Myosin-14,yes
same,listed as a hit,Myosin-9,yes
"Dihydrolipoyl dehydrogenase, mitochondrial, P09622",listed as a hit,[7],yes
"Contactin-associated protein 1, O54991",listed as a hit,Neurofascin,yes
"Neuronal pentraxin-1, Q62443",listed as a hit,[8],yes
"Septin-7, O55131",listed as a hit,[9],yes
same,listed as a hit,Septin-11,yes
same,listed as a hit,Septin-6,yes
same,listed as a hit,Septin-8,yes
same,listed as a hit,Septin-9,yes
"Calreticulin, P27797",listed as a hit,[10],yes
"Splicing factor, proline- and glutamine-rich, Q8VIJ6",listed as a hit,[11],yes
"Hexokinase-1, P19367",listed as a hit,[12],yes
"Glycerol-3-phosphate dehydrogenase, mitochondrial, P43304",listed as a hit,[13],yes
"Proteasome subunit alpha type-4, Q9R1P0",listed as a hit,[14],yes
"Peroxiredoxin-1, P35700",listed as a hit,Peroxiredoxin-2,yes
